High-throughput results: PubChem, several laboratories
Compounds with a hit are over-represented: about 1.4% of the library has one in this group of screens.
CD11b adhes inh = inhibitors of CD11b/CD18 adhesion to fibrinogen, primary screen, K562 cells, luminescence; Integrin beta-2 (Homo sapiens) + Integrin alpha-M (Homo sapiens), P05107+P11215; ATPlite luminescence; Mn2+ added to activate the integrin; inhibition, % at 10 µM; 93,000 tested, 0.54% active; AID 1497, 2009;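 active means primary inhibition of 50% or more at 10 µM, then 40% or more on retest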
GALR2 agonist = GALR2 receptor agonists, primary screen, cell-based; GALR2-expressing cells, agonist activation read-out; 140,000 tested, 0.48% active; activation, % (no concentration beside the values); in the data active means activation above about 5%, passing the limit was not always enough
S1P2 blocker = human S1P2 receptor antagonists, primary screen, cell-based; Sphingosine 1-phosphate receptor 2 (Homo sapiens), O95136; cell-based S1P2 antagonist assay, inhibition at 5 uM; inhibition, % at 5 µM; 97,000 tested, 0.21% active; AID 736, 2007; in the data active means inhibition above about 45%;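 further: CRE beta-lactamase reporter cells expressing human S1P2 stimulated with S1P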
CD11b adhes enh = enhancers of CD11b/CD18 adhesion to fibrinogen, primary screen, K562 cells, luminescence; Integrin beta-2 (Homo sapiens) + Integrin alpha-M (Homo sapiens), P05107+P11215; ATPlite luminescence; activation, % at 10 µM; 93,000 tested, 0.07% active;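 active means 10 µM primary screen giving 50% or more activity, confirmed by 40% or more on retest at that dose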
GALR2 antag = GALR2 antagonists in receptor-expressing cells, primary screen; antagonist mode; inhibition, % at 4 µM; 140,000 tested, 0.39% active; AID 828, 2007; in the data active means inhibition above about 27%;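 further: cells stimulated with galanin 1-16 at roughly its EC80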
S1P2 ag = S1P2 receptor agonists, primary screen, cell-based; Sphingosine 1-phosphate receptor 2 (Homo sapiens), O95136; S1P2-expressing cell line, agonist reporter read-out; activation, % at 4.5 µM; 97,000 tested, 0.46% active; in the data active means activation above about 16%
GALR2 ag confirm = GALR2 agonists, retest of hits, confirmation, cell-based | AID 864, 2007 | 460 tested, 10% active | GALR2-expressing cells, agonist activation | activation, % at 5.6 µM | shares compounds with GALR2 agonist; in the data active means activation above about 8.4%
BLA activ ctr = activators of NFAT-driven beta-lactamase reporter, confirmation, counter-screen for GALR2 agonist project, CHO NFAT-bla cells, FRET readout | shares compounds with GALR2 agonist | 460 tested, 10% active | activation, % at 5.6 µM | beta-lactamase FRET activation | AID 865, 2007;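 active means activation above the screen-wide mean activation plus 3 SD, cut at about 8% in these data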
Numbers stand for hits; - = inactive; . = not tested or not shown; ! = not active in a repeat.

SMILES	CD11b adhes inh	GALR2 agonist	S1P2 blocker	CD11b adhes enh	GALR2 antag	S1P2 ag	GALR2 ag confirm	BLA activ ctr
O=C(Nc1ccccc1C(F)(F)F)N1CCC(n2c(=O)[nH]c3ccccc32)CC1	.	-	-	.	-	-	.	.
O=C(Cn1c(=O)oc2cc(S(=O)(=O)N3CCCC3)ccc21)NC1CCCc2ccccc21 (stereo not drawn)	-	16	.	-	-	.	-	-
c1ccc2[nH]c(-c3ccnc4ccccc34)nc2c1	-	12!	-	-	-	-	-	-
COc1ccccc1CNC(=O)c1ccc(OC(F)F)c(OC)c1	-	-	.	-	-	.	.	.
COc1cccc2cc(-c3nnc(SCC(=O)NCCc4ccccc4)n3C)oc12	-	-	-	-	-	-	-	-
Cc1cccn2c(=O)c3cc(C(=O)NCc4cccnc4)c(=N)n(C(C)C)c3nc12	-	-	-	-	-	-	-	-
COc1ccccc1-n1nnnc1SCc1ccccc1	-	-	-	-	-	-	.	.
O=c1[nH]c2ccccc2nc1-c1cccs1	-	12	-	-	-	-	-	-
NC(=O)c1cc2ccc(O)cc2oc1=Nc1ccccc1	-	-	.	-	-	.	.	.
COC(=O)C1=CN(C2CC2)C=C(C(=O)OC)C1c1ccccc1OC	-	-	-	-	-	-	-	-
c1ccc(-c2cn3nc(-c4ccccc4)c(-c4ccccc4)nc3n2)cc1	.	-	-	.	-	-	-	-
COc1ccc(C2=CC(c3ccc(C)cc3)n3nnnc3N2)cc1 (stereo not drawn)	-	-	-	-	-	-	.	.
Cc1cc2c3c(c1)C(C)(c1ccccc1)CC(C)(C)N3C(=O)C21C(C#N)=C(N)OC2=C1C(=O)CC(C)(C)C2 (stereo not drawn)	-	18	-	-	-	-	-	15
CCN(CC)S(=O)(=O)c1ccc(/C=C/C(=O)Nc2ccc(F)cc2F)cc1	-	-	.	-	-	.	.	.
CS(=O)(=O)NCCCNc1ccc(Cl)cc1[N+](=O)[O-]	-	58	-	-	-	-	-	-
CCOC(=O)CC(=O)CSc1nc2c(c(C)c1C#N)CCC2	-	-	-	-	-	-	.	.
Cc1ccc(OCCn2c(C)c(/C=N/n3cnnc3)c3ccccc32)cc1	-	9.1	-	-	-	-	-	-
Cc1nn2cc(-c3ccc(Cl)cc3)nc2s1	-	-	-	-	-	-	-	-
Cc1c(NC(=O)c2cc3c(s2)-c2ccccc2OC3)cccc1[N+](=O)[O-]	.	-	.	.	-	.	.	.
O=C(COC(=O)c1cc(S(=O)(=O)N2CCOCC2)ccc1F)c1ccc[nH]1	.	-	.	.	-	.	.	.
Cc1ccc(NC(=O)CN(C)C(=O)COc2c(Cl)cc(Cl)c3ccc(C)nc23)cc1	-	-	.	-	-	.	.	.
CC1CC(C)CN(CCCNC(=O)c2csc3c2CCCC3)C1 (stereo not drawn)	-	108	-	-	-	-	-	-
CCSc1ncc(C#N)c(N)n1	-	-	-	-	-	-	-	-
CC(=O)c1nn(-c2ccccc2)cc1C(=O)c1ccc(Br)cc1	.	9.4	.	.	-	.	-	-
COc1ccccc1N1CCN(CCCNC(=O)Nc2ccccc2C)CC1	-	-	-	-	-	-	.	.
SMILES	CD11b adhes inh	GALR2 agonist	S1P2 blocker	CD11b adhes enh	GALR2 antag	S1P2 ag	GALR2 ag confirm	BLA activ ctr
CN(CC(O)CON=C1c2ccccc2-c2ccccc21)S(=O)(=O)c1ccc(Br)cc1 (stereo not drawn)	-	11	.	-	-	.	-	-
COc1ccc(S(=O)(=O)Nc2ccc(O)c(Sc3ncn[nH]3)c2)cc1	.	-	-	.	-	-	.	.
Cc1ccc(C)c(S(=O)(=O)Nc2ccccc2C(=O)Nc2cc(C)on2)c1	-	-	.	-	-	.	.	.
Cn1c(SCc2cc(=O)[nH]c3ccccc23)nnc1-c1ccco1	-	-	-	-	-	-	.	.
O=C(Nc1ccc(N2CCCCC2)c(Cl)c1)c1cccnc1	-	-	-	-	-	-	.	.
CCOC(=O)c1cc2cc3ccccc3cc2[nH]1	.	22	-	.	-	-	-	11
Cc1ccc(N(C(=O)Cc2c[nH]c3ccccc23)C(C(=O)NC2CCCCC2)c2ccco2)cc1 (stereo not drawn)	-	-	-	-	-	-	.	.
CCc1cc2c(CN3CCN(CCO)CC3)cc(=O)oc2cc1O	-	-	-	-	-	-	-	-
COC(=O)C1=CN(C)C=C(C(=O)OC)C1c1ccc(O)c(OC)c1	-	-	-	-	-	-	.	.
COc1ccc2c(c1)[nH]c1c(=O)n(Cc3ccco3)cnc12	-	-	-	-	-	-	.	.
OCC1CCCN(c2nc(CN3CCCCC3)nc3scc(-c4ccccc4)c23)C1 (stereo not drawn)	-	-	.	-	-	.	.	.
Cc1ccc(CNC(=O)c2ccc3nc4[nH]c5ccccc5c4nc3c2)cc1	.	14	.	.	-	.	8.7	-
O=C(COc1ccccc1N1C(=O)c2ccccc2C1=O)c1ccc(Cl)cc1	-	-	-	-	-	-	.	.
CCOC(=O)CS(=O)(=O)c1nc(-c2ccc(F)cc2)cc(C(F)(F)F)n1	.	9.3	.	.	51	.	-	-
COc1ccc(C(=O)Nc2ccc3c(c2)C(=O)c2ccccc2C3=O)cc1OC	.	-	.	.	-	.	.	.
COc1ccccc1[C@@H]1C(c2cccc(Cl)c2)=NN(c2ccc(Br)cc2)[C@H]1C(=O)N1CCOC1=O	.	18	.	.	-	.	23	46
CC(C)(C)c1ccc(C(=O)NC(=S)Nc2sc3c(c2C#N)CCC3)cc1	-	-	.	-	-	.	.	.
COC(=O)CCS(=O)(=O)c1nc(-c2ccccc2)cc(C(F)(F)F)n1	-	-	-	-	-	-	-	-
COCCN1C=C(C(=O)OC)C(c2cc(Br)c(OC)c(OC)c2)C(C(=O)OC)=C1	-	-	-	-	-	-	-	-
O=c1c2ccccc2oc2nc(-c3ccco3)n(Cc3ccccc3)c(=O)c12	-	-	-	-	-	-	.	.
Cc1ccccc1Cn1cnc2c(nnn2Cc2ccc(F)cc2)c1=O	-	-	-	-	-	-	.	.
COc1ccc(-c2cnnn2-c2ccc(NC(=O)c3ccco3)cc2)cc1OC	-	20	-	-	-	-	-	-
O=C1CCCC2=C1C(c1ccc(OS(=O)(=O)c3ccc(Cl)cc3)cc1)C1=C(CCCC1=O)O2	.	-	-	.	-	-	.	.
COC(=O)C1=C(C)Nc2ncnn2C1c1ccc(OCc2ccccc2)cc1 (stereo not drawn)	-	104	.	-	-	.	-	-
O=C(NCCc1ccccc1)c1ccc(CS(=O)(=O)Cc2ccccc2F)o1	-	-	-	-	-	-	-	-
